CBX7 inh: CBX7 chromodomain binding inhibitors, primary screen, biochemical, AlphaScreen | normalised signal (fraction of DMSO) (concentration not given with the values) | AlphaScreen His6-CBX7 / biotin-H3K27me3 peptide binding; stronger effect = lower value | hit rate 1.1% among 66,000 | Chromobox protein homolog 7 (Homo sapiens), O95931; in the data active = normalised signal below about 0.5
Target sequence (O95931 whole entry, looked up): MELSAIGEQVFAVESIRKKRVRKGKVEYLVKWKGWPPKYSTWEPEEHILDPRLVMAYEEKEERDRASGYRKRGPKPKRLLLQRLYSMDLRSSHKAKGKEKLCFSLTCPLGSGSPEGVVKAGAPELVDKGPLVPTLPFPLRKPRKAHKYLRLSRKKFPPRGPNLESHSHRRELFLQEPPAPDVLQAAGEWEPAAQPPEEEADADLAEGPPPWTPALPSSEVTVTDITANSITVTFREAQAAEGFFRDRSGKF
Starred values were filed as active, the others as inactive; ! = not active in a repeat. Only a selection was taken, and hits are over-represented in it overall.

SMILES	CBX7 inh
Cc1ccc(S(=O)(=O)CCc2nnc(NC(=O)c3cccs3)s2)cc1C	1.04
CCN(Cc1ccccc1)S(=O)(=O)c1ccc(C(=O)Nc2nnc(COC)o2)cc1	0.883
CC1CCN(S(=O)(=O)c2ccc(NC(=O)c3ccc(C(C)(C)C)cc3)cc2)CC1	1.07
COc1ccccc1NC(=O)c1c(NCc2ccccn2)sc2c1CCCC2	0.643
Fc1ccccc1Nc1nc(Cc2ccccc2)nc2sc3c(c12)CCCC3	1.16
Cc1ccccc1NS(=O)(=O)c1ccc2[nH]cc(C(=O)NCCC(C)C)c(=O)c2c1	0.808
c1ccc(-c2csc(Nc3ncccn3)n2)nc1	0.00885*
CC(C)(C)c1ccc(OCCCC(=O)Nc2nc3ccccc3s2)cc1	1.16
Cc1ccc(-c2csc(NC(=O)CCCOc3ccccc3)n2)cc1	1.04
CCOCCCNC(=O)C(c1ccccc1)N1CCOCC1 (configuration not stated)	1.02
O=C(Nc1c2c(nc3c1CCC3)CCCC2)c1ccccn1	0.14*
CN1CCN(CCCNC(=O)CC(C(=O)N2CCc3ccccc32)n2ccnc2)CC1 (configuration not stated)	0.98
Cc1ccccc1-c1noc(-c2cc(-c3ccncc3)nc3ccccc23)n1	0.746
CC1CCN(c2oc(-c3ccccc3)nc2C#N)CC1	0.412*
O=S(=O)(c1ccccc1)c1nc(-c2ccccc2F)oc1N1CCCCCC1	0.98
O=C(CN1CCN(c2ccccc2)CC1)Nc1c2c(nc3c1CCC3)CCCC2	0.978
COC(=O)CNC(=O)c1nn(-c2ccccc2OC)c(=O)c2ccccc12	0.925
C=CCOc1nc(-c2ccc(Cl)cc2)nc2ccccc12	1.26
Cc1nc2sccn2c1-c1csc(Nc2cccc(O)c2)n1	0.271*!
Fc1ccc(-c2cc(-c3ccccc3)nc3ncnn23)cc1	1.04
CCCCN(CCCC)CCNC(=O)c1cc(=O)[nH]c2ccc(S(=O)(=O)N3CCCCC3)cc12	0.908
COc1ccc(-c2noc(-c3ccc(C(C)(C)C)cc3)n2)cc1	1.51
O=C(NCCCN1CCOCC1)c1cc(-c2ccco2)on1	0.947
Cc1noc(C)c1S(=O)(=O)N(C)CC(=O)NC1CCCCC1	1.15
Cc1nc2ncnn2c(C)c1CCC(=O)Nc1ccccc1	1.14
SMILES	CBX7 inh
CC(=O)Nc1ccc(Nc2nc(-c3sc(NC(C)=O)nc3C)cs2)cc1	0.923
O=C(CCc1ccccc1)Nc1nnc(Cc2ccc(Cl)cc2Cl)s1	1.02
CCOc1ccccc1Nc1nc(-c2ccccn2)cs1	0.6
CCCCc1nc2ccccc2c(NC(=O)CN2CCN(C(=O)c3ccco3)CC2)c1CCC	0.964
COc1ccc(-c2nn(C)c3sc(C(=O)Nc4ccc5c(c4)OCCO5)cc23)cc1OC	0.938
CCCCN(C)S(=O)(=O)c1ccc(C(=O)Nc2nnc(-c3cccs3)o2)cc1	0.68
Brc1ccc(-c2[nH]c(C3CC=CCC3)nc2-c2ccccc2)cc1 (configuration not stated)	0.905
Oc1ccc(Nc2nc(-c3ccccn3)cs2)cc1	0.00138*
Cc1ccc(-c2cc(-c3ccc(F)cc3)n3ncnc3n2)cc1	0.861
COC(=O)c1c[nH]n2c(NC3CCCCC3)c(-c3cccs3)nc12	0.519
Fc1ccc(-c2[nH]c(-c3c[nH]c4ccc(Br)cc34)nc2-c2ccccc2)cc1	0.455*
CC1CCN(C(=O)CN2C(=O)COc3ccc(S(=O)(=O)N4CCOCC4)cc32)CC1	1.02
CCN(CCCNS(=O)(=O)c1cc(Br)cc2c1N(C(C)=O)CC2)c1cccc(C)c1	0.745
O=C(Nc1ccc(S(=O)(=O)Nc2nccs2)cc1)c1ccccc1Br	1.04
NC(=O)COc1ccc(Nc2nnc(-c3ccc(Cl)cc3)c3ccccc23)cc1	0.909
COc1cc(C(=O)Nc2ccccn2)cc(OC)c1OC	1.08
Cc1ccc(NC(=O)Nc2ccc(Cl)cc2)nc1	0.645
COc1ccc(-c2nc3ncccn3c2Nc2ccc(C)cc2)cc1	1.03
c1nc(Oc2ccc3c4c2CCCN4CCC3)c2c3c(sc2n1)CCCC3	0.268*
CCCn1nnnc1NCc1ccc(OCc2ccccc2)cc1	1.02
CCOC(=O)c1cnc2ccc(C)cc2c1Nc1ccc(N2CCCCC2)cc1	0.278*
CC(C)Cc1ccc(-c2csc(Nc3ccc(Oc4ccccc4)cc3)n2)cc1	0.487*
CCOC(=O)N1CCC(NC(=O)Nc2ccc3snnc3c2)CC1	0.986
Cc1ccc(-n2c3c(cc(C(=O)NCCCN(C)C)c2=O)C(=O)CCC3)cc1	1.2
Cc1ccc(-c2nc(S(=O)(=O)c3ccc(F)cc3)c(SCC(=O)c3ccccc3)o2)cc1	0.884
SMILES	CBX7 inh
COc1ccc(C(NC(=O)CCc2ccccc2)c2ccc3cccnc3c2O)cc1OC (configuration not stated)	0.0395*
O=C(CC(Sc1cccc2cccnc12)c1ccc(OC(F)F)cc1)c1ccco1 (configuration not stated)	0.0051*
COC(=O)c1c[nH]n2c(NC3CCC(C)CC3)c(-c3ccc(C)cc3)nc12 (configuration not stated)	0.23*
Cc1ccc(-n2cc(-c3ccccc3)c3c(NCc4cccnc4)ncnc32)cc1Cl	0.888
COc1ccc(NC(=O)c2c(NCc3cccs3)sc3c2CCCCC3)cc1	0.736
COc1ccc(-c2csc(NC(=O)c3cccc(Oc4ccccc4)c3)n2)c(OC)c1	0.915
CCC(C(=O)NCC1CCCN1CC)n1ncc2ccccc21 (configuration not stated)	1.01
CCCCN(C)S(=O)(=O)c1ccc(C(=O)Nc2c(C(=O)OCC)oc3ccccc23)cc1	1.13
O=C(Nc1nnc(-c2cccs2)o1)c1ccc(S(=O)(=O)N2CCCCC2)cc1	0.827
O=C1CCc2cc(S(=O)(=O)NC(C(=O)Nc3ccc(F)cc3F)c3ccccc3)ccc2N1 (configuration not stated)	1.22
COc1ccc(Cc2noc(-c3cc(-c4ccc(F)cc4)nc4ccccc34)n2)cc1	1.34
O=C(Nc1ccc2nc3n(c(=O)c2c1)CCCCC3)C1CCCO1 (configuration not stated)	1.05
Cc1cc(Cl)ccc1OCC(=O)Nc1sc2c(c1C(=O)OC(C)C)CCCC2	1.06
NC(=O)CSc1nnc2c(n1)[nH]c1ccccc12	1.02
CC(=O)Nc1ccc(S(=O)(=O)N=C(N)Nc2nc(C)c3ccccc3n2)cc1	1.01
COc1cccc(-c2nnc(-c3ccc(F)cc3)o2)c1	1.36
CC(=O)Nc1ccc(Nc2nc(-c3c(C)nc4ccccn34)cs2)cc1	0.953
CCCCc1ccc(-c2nc(Nc3ccc(C)cc3Br)c3ccccc3n2)cc1	1.37
COc1cc(Nc2nc(SCC(=O)Nc3cc(C)[nH]n3)nc3ccccc23)cc(OC)c1	1.04
CNC(=O)C1CCC(=O)N1Cc1ccc(F)cc1 (configuration not stated)	0.906
COc1ccc(NC(=O)c2c(NCc3cccc(OC)c3OC)sc3c2CCCCC3)cc1	0.731
Cc1ccc(C(=O)CSc2n[nH]c(-c3ccncc3)n2)cc1	0.713
